In PubChem BioAssay AID623995 (National Center for Advancing Translational Sciences (NCATS), 2012):
The other results are listed elsewhere or left out. Where a call stands in place of a potency, no number is given. Records with an inconclusive call do not appear. Calls of active or inactive are those of the source. Calls follow the shape of the dose curve; as a rule, active = well fitted inhibition curve with a large enough effect; inconclusive = small, poorly fitted or top-dose-only effect; inactive = no such curve, though single readings can be large or run the other way.

target: Isocitrate dehydrogenase [NADP] cytoplasmic (Homo sapiens) (UniProt O75874); test: qHTS for Inhibitors of mutant isocitrate dehydrogenase 1 (IDH1): Cherrypicks in WT IDH1; conditions: WT IDH1 enzyme, NADPH diaphorase/resazurin fluorescence; series mostly up to 115 µM; also: nearly all actives have a fitted effect of over 55% in size
Sequence (O75874 whole entry, looked up, canonical isoform): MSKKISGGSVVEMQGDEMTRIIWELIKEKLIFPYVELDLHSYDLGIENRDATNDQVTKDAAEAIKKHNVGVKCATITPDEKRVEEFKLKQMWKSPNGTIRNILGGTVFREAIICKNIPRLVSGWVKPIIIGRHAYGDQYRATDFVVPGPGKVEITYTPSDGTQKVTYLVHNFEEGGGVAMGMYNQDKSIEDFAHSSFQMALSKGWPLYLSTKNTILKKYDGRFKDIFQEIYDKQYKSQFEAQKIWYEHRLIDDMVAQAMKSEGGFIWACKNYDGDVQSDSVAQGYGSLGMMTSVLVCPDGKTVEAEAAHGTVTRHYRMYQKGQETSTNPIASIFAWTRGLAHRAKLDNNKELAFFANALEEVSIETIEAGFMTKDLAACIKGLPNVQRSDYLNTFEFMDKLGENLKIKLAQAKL
Source text: Unbiased genomic sequencing for 22 glioma genomes found recurrent mutation of isocitrate dehydrogenase 1 (IDH1) on chromosome 2q33-a gene encoding the cytosolic isoform of IIDH1associated with the tricarboxylic acid cycle (TCA) that catalyzes the oxidative decarboxylation of isocitrate, yielding alpha-ketoglutarate and CO2 via NADP+ to NADPH conversion. Subsequent studies confirmed the recurrent IDH mutations in up to 70% of secondary gliomas and in 10% of AML cases. […] This in effect defines IDH1 as an oncogene, and provides an extraordinary opportunity to discover chemical probes against mutant IDH1 that may translate into much needed new therapies for glioma and AML patients. QHTS-compatible fluorescent, enzymatic assay was developed to identify inhibitors of the IDH1 mutant (AID 602179). To identify selectivity of the identified inhibitors, a secondary enzymatic assay against the WT IDH1 was also developed. Inhibition of the WT IDH1 leads to a decrease in the amount of NADPH relative to a DMSO control and a concomitant decrease in the fluorescence of the diaphorase/resazurin enzyme product resorufin at 590 nm. Compounds were screened as a concentration-titration series that ranged from 115 uM to 0.20 uM. NIH Molecular Libraries Probe Production Network [MLPCN] NIH Chemical Genomics Center [NCGC] MLSCN Grant: R03 DA032129 PI Name: Dr. Lenny Dang
Enzyme buffer was dispensed into black, solid 1536-well plates at 3 microL/well in 20 mM Tris buffer, pH 7.5, containing final concentrations of 10 mM MgCl2, 20 mM NaCl, 0.05% BSA, 2 mM b-ME and 0.65 nM WT IDH1. Then, 23 nL of compounds or DMSO were delivered to each well using a pin tool. The substrate and detection buffer (1 uL; 20 mM Tris buffer, pH 7.5, containing final concentrations of 10 mM MgCl2, 20 mM NaCl, 0.05% BSA, 0.06 mM NADP+, 0.53 uM diaphorase, 0.012 mM resazurin and 0.08 mM isocitrate) was added to start the enzymatic reaction. The fluorescence intensity was monitored in kinetic mode on a ViewLux plate reader at 598 nm for 10 minutes (Ex 525, EM 598, bodipy mirror, 0.5 sec exposure). The % Activity was determined from the corrected fluorescence values. As no specific WT IDH1 inhibitors have been identified in the literature, 1x (0.65 nM) and 0x WT IDH1 enzyme controls (untreated) were included to normalize % Activity of identified inhibitors; 0x enzyme values corresponded to 100% Activity (full inhibition), while 1x WT IDH1 enzyme values were used to normalize 0% Activity (no inhibition). Concentration-response curves were fitted to the signals arising from the resulting fluorescence. The concentration-response curves were then classified based on curve quality (r2), response magnitude and degree of measured activity, and compounds were subsequently categorized based on their curve class. […] Keywords: Isocitrate dehydrogenase, IDH1, IDH1 R132H, 2-HG, 2-hydroxyglutarate, AML, glioma, MLSMR, MLPCN, NIH Roadmap, qHTS, NCGC
Potency is read from the fitted curve at half-maximal effect.

Row | SMILES | Potency
1 | Cc1nc(C)c(C(=O)N(c2ccc(C)c(C)c2)C(C(=O)NCc2ccco2)c2ccccc2)s1 (centres undefined) | inactive
2 | CC(C)Nc1nc(N(c2ccccc2)c2ccccc2)nc(-n2ccnc2)n1 | inactive
3 | CCCCC(=O)NC(c1ccc(OC)c(OC)c1)c1ccc2cccnc2c1O (centres undefined) | inactive
4 | N#CC1=C(N)C(C#N)(C#N)[C@H](c2ccsc2)[C@H]2COCC=C12 | inactive
5 | CCCOc1ccc(C2c3c(-c4ccccc4O)n[nH]c3C(=O)N2Cc2cccnc2)cc1 (centres undefined) | inactive
6 | CCSc1nc2sc3c(c2c(=O)n1-c1ccc(C)cc1)CCN(C)C3 | inactive
7 | C(=N/Nc1cc(N2CCOCC2)nc(N2CCOCC2)n1)/c1ccccc1 | inactive
8 | Cc1cccc(N(C(=O)Cc2cccs2)C(C(=O)NC2CCCC2)c2ccsc2)c1 (centres undefined) | inactive
9 | CCCc1[nH]nc2c1C(c1ccc(OC)c(Cn3nc(C)c(Br)c3C)c1)C(C#N)=C(N)O2 (centres undefined) | inactive
10 | COc1ccc(/C=C2/SC(=O)N(CCCCCC(=O)Nc3ccccc3C(=O)O)C2=S)cc1 | 79.4 µM (active)
11 | COc1ccc(C(C(=O)NC2CCCCC2)N(C(=O)c2snc(C(N)=O)c2N)c2ccccc2OC)cc1 (centres undefined) | inactive
12 | Cc1ccc(Nc2nc(CSc3nnc(-c4ccncc4)n3-c3ccccc3C)cs2)cc1 | inactive
13 | Cn1c(COc2ccc(Cl)cc2)nc2ccccc2c1=O | inactive
14 | COc1cc2c(-c3ccc4c(c3)OCO4)c(-c3ccsc3)oc(=O)c2cc1OC | inactive
15 | COc1cc(/C=C2/C(=O)ON=C2C)ccc1OCc1ccccc1F | inactive
16 | CC(C)(C)c1ccc(S(=O)(=O)Nc2ccc(O)c(Sc3nc4ccccc4s3)c2)cc1 | inactive
17 | Cc1nc(-c2ccc(Cl)cc2)sc1C(=O)CBr | inactive
18 | COc1ccc(C(CCN(Cc2ccc(OC)c(OC)c2)C(=O)CCl)c2ccccc2)cc1 (centres undefined) | inactive
19 | COc1ccc(/C=N/Nc2cc(N3CCOCC3)nc(C)n2)c(OC)c1 | inactive
20 | CCC(C)(C)NC(=O)C(c1cccn1C)N(Cc1ccc(C)cc1)C(=O)Cn1nnc2ccccc21 (centres undefined) | inactive
21 | CCOC(=O)c1ccc(N2C(=O)c3n[nH]c(-c4ccco4)c3C2c2ccc(O)cc2)cc1 (centres undefined) | inactive
22 | COC(=O)c1cccc(N(C(=O)c2ccco2)C(C(=O)NC2CCCC2)c2ccco2)c1 (centres undefined) | inactive
23 | CCCc1nc2c(c(=O)c3ccccc3n2C)c(=O)n1C1CCCCCC1 | inactive
24 | CC(C)N(C(=O)CSc1nc(COc2ccccc2)nc2ccccc12)C(C)C | inactive
25 | O=C1c2cccc3cccc(c23)C(=O)N1CCCCCc1n[nH]c(=S)o1 | inactive
26 | Cc1ccc2nc(N3C(=O)C(O)=C(C(=O)c4ccco4)C3c3cccc(O)c3)sc2c1 (centres undefined) | inactive
27 | CCOC(=O)c1oc2c(CN3CCN(CCO)CC3)c(O)c(CC)cc2c(=O)c1-c1nc2ccccc2s1 | inactive
28 | COc1cc(/C=C2/SC(=S)N(Cc3ccccc3)C2=O)cc(OC)c1O | inactive
29 | CCCNc1ncnc2c1c(-c1ccccc1)cn2-c1ccc(OCC)cc1 | inactive
